PubChem BioAssay AID1246 (Columbia University Molecular Screening Center, 2008)
Among all 120,000 compounds or so, about 840 (0.7%) were called active.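 How the source made its calls: active means inhibition above the batch mean plus 3 SD, and confirmed as a hit on visual image review (cut at about 43% in these data); inconclusive means passes the inhibition cutoff but fails visual image review; inactive means the rest.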 This excerpt belongs to a sample that is enriched for actives.

assay: E-selectin induction blockers in HUVEC – imaging, immunofluorescence, high content, primary screen (AID 1246); conditions: HUVEC TNFa-induced E-selectin immunofluorescence, at 2 µM, active compounds read high;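 further: 0% = TNF-stimulated DMSO wells and 100% = unstimulated control wells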

Which inhibition does the source give for `CN(C)CC(C)(C)CNC(=O)c1cc(Br)cc(Br)c1O` here?
Its inhibition is 0.11% (inactive).

For `COc1ccccc1CNC(=O)C1Cc2ccccc2C(=O)O1` (configuration not stated), which inhibition is on record?
Its inhibition is -3.67% (inactive).

For `CCC(C)CN1CCC(CO)(Cc2ccccc2Cl)CC1` (configuration not stated), which inhibition is on record?
The inhibition was -16.5% (inactive).

Which inhibition does the source give for `O=C1/C(=C\c2ccccc2Cl)SC(=S)N1CCC(=O)N1CCCc2ccccc21` here?
Its inhibition is -3.4% (inactive).

With `COC(=O)Cn1cc(/C=C/[N+](=O)[O-])c2ccccc21` as the compound, how does the inhibition read?
Its inhibition is -39.6% (inactive).

With `Cc1cnc(C(=O)OCC(=O)NCCCc2ccccc2)cn1` as the compound, how does the inhibition read?
The inhibition was -18.2% (inactive).

With `CCOC(=O)N1CCC(=NNC(N)=O)CC1` as the compound, how does the inhibition read?
Its inhibition is -34.9% (inactive).

With `CCOc1cc(-c2nc3cc(C)ccn3c2NCC2CCCO2)ccc1O` (configuration not stated) as the compound, how does the inhibition read?
The inhibition was -1.41% (inactive).

With `OCCNCCCCOc1ccccc1F` as the compound, how does the inhibition read?
The inhibition was -13.2% (inactive).

Which inhibition does the source give for `CC(C)C(c1nnnn1Cc1ccccc1)N1CCC(C(N)=O)CC1` (configuration not stated) here?
The inhibition was 100% (active).

With `Cc1nccn1CCCNC(=O)CC1C(=O)NCCN1Cc1ccc(Cl)c(F)c1` (configuration not stated) as the compound, how does the inhibition read?
Its inhibition is -5.16% (inactive).

With `O=C1CCC(=O)N1c1ccc(NCCc2ccccc2F)c([N+](=O)[O-])c1` as the compound, how does the inhibition read?
The inhibition was -8.93% (inactive).

Which inhibition does the source give for `CCC(C)NC(=O)/C=C/c1ccc(S(=O)(=O)NCc2ccco2)cc1` (configuration not stated) here?
The inhibition was 1.55% (inactive).

Which inhibition does the source give for `O=C(CSc1nnc(-c2ccco2)n1Cc1ccccc1)NC(=O)NCc1ccco1` here?
Its inhibition is -1.5% (inactive).

Which inhibition does the source give for `O=C(N/N=C/c1cc2c(cc1Br)OCO2)C1COc2ccccc2O1` (configuration not stated) here?
Its inhibition is -17.4% (inactive).

For `CC(=O)Oc1cccc(N2C(=O)C3CC=C(Cl)CC3C2=O)c1` (configuration not stated), which inhibition is on record?
The inhibition was 64.7% (active).

Which inhibition does the source give for `CN(C)C(=O)c1nc2ccc(Cl)cn2c1CN1CCN(c2ncccn2)CC1` here?
The inhibition was -15.7% (inactive).

For `O=C1CCCc2c1[nH]c1ccc(Br)cc21`, which inhibition is on record?
Its inhibition is 71.4% (active).

Which inhibition does the source give for `CCOC(=O)c1sc(=NC(=O)/C=C/c2cccs2)n(C)c1C` here?
Its inhibition is -26.1% (inactive).

For `Cc1ccc(N2CCN(C3=NC(=O)/C(=C\c4cccs4)S3)CC2)cc1`, which inhibition is on record?
The inhibition was -36.9% (inactive).

Which inhibition does the source give for `N#CC1=C(N)Oc2[nH]c(=S)[nH]c(=O)c2C12C(=O)Nc1ccccc12` (configuration not stated) here?
Its inhibition is -26.7% (inactive).

Which inhibition does the source give for `CCC(=O)Nc1cccc(NC(=O)CSc2nnc(-c3ccc(NS(C)(=O)=O)cc3)n2C)c1` here?
The inhibition was 64.3% (active).

With `CCn1c(SC)nc(O)c(C(c2ccc(OC)c(O)c2)c2c(O)nc(SC)n(CC)c2=O)c1=O` as the compound, how does the inhibition read?
The inhibition was -24.8% (inactive).

With `Cc1ccc(C(c2nnnn2CS(=O)(=O)c2ccc(C)cc2)N2CCC(C(N)=O)CC2)cc1` (configuration not stated) as the compound, how does the inhibition read?
The inhibition was -22.9% (inactive).

With `C(=N/N1CCN(c2ccccc2)CC1)/c1cccs1` as the compound, how does the inhibition read?
Its inhibition is -23.6% (inactive).

With `O=[n+]1c2c(n([O-])c3cc(Br)ccc31)CCC2` as the compound, how does the inhibition read?
Its inhibition is 8.3% (inactive).

With `Brc1cc(/C=N/n2cnnc2)oc1Br` as the compound, how does the inhibition read?
The inhibition was -13.4% (inactive).
